# Hits are enriched below; roughly 8.1% of the tested compounds scored in any of these assays.
# MCF10A rereplic: induces DNA re-replication in MCF 10a normal breast cells; MCF 10A DNA re-replication, Hoechst nuclear intensity, 48 h; Potency, µM (top dose mostly 46.1 µM), usual class: activators; 350,000 compounds, 2.9% hits; AID 624296; also: nearly all actives have a fitted effect of over 50% in size
# SW480 rerep: DNA re-replication induction in SW480 cells | SW480 DNA re-replication, Hoechst DNA content imaging, 48 h | Potency, µM (titrated, usually from 46.1 µM), usual class: activators | 340,000 compounds, 1.8% hits; also: nearly all actives have a fitted effect of over 55% in size
#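 Cells (250 per well) received 23 nL compound or DMSO by pin tool and were kept 48 hr at 37 C, 5% CO2. Nuclei were then stained with Hoechst for 40 min and scanned for DNA content.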
# ELG1 DNA repair: inhibitors of ELG1-dependent DNA repair in HEK293T cells | HEK293T ELG1-luciferase reporter, luminescence, 16 h; DNA damage induced by 5-fluorouridine | Potency, µM (series often up to 46.1 µM), most hits filed as inhibitors | 330,000 compounds, 2.3% hits | AID 504467; also: nearly all actives have a fitted effect of over 55% in size
#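 Quantitative HTS, concentration-response format. 2,000 cells/well co-treated with 5-fluorouridine and compound, 16 hr in 5% CO2 at 37 °C; ONE-Glo luminescence read after 30 min.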
# KB-V1 MDR tox: kills drug-selected multidrug resistant KB-V1 cells; KB-V1 MDR cells viability, CellTiter-Glo, 72 h; Potency, µM (doses to about 46.1 µM), hits mostly cytotoxic; 400,000 compounds, 3.4% hits; AID 1347076; also: nearly all actives have a fitted effect of over 60% in size
#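 Luminescent ATP read-out (CellTiter-Glo, 10 min) measures survival of drug-selected KB-V1 MDR cells after 72 h, 37 degrees C compound exposure. Medium: phenol-red-free DMEM, 10% FBS. Values from fitted concentration-response curves.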
# KB-3-1 cytotox: KB-3-1 parental cell cytotoxicity. 400,000 compounds, 1.4% hits. Potency, µM (top dose mostly 46.1 µM), most hits filed as cytotoxic. KB-3-1 viability, CellTiter-Glo ATP luminescence, 72 h. AID 1347075; also: nearly all actives have a fitted effect of over 60% in size
#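 Cytotoxicity in the drug-sensitive parental line KB-3-1 was scored as loss of CellTiter-Glo luminescence following 72 h incubation with compound. Values come from curve fitting of normalized concentration-response data.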
# Numbers stand for hits; i = inactive; ? = inconclusive; nt = no result shown; ! = repeats disagree; [ ] = remark or other dose. Calls follow the shape of the dose curve; as a rule, active = well fitted curve in the direction sought with a large enough effect; inconclusive = small, poorly fitted or top-dose-only effect, or another doubt; inactive = no such curve, though single readings can be large; an effect the other way counts as inactive or inconclusive.
SMILES,MCF10A rereplic,SW480 rerep,ELG1 DNA repair,KB-V1 MDR tox,KB-3-1 cytotox
Cc1cnc(C(=O)O)cn1,i,i,nt,nt,nt
O=C1c2ccccc2C(=O)N1CCc1nc2ccccc2c(=O)n1Cc1ccco1,i,i,20.6µM,i,i
O=C(Cn1cc(C(F)(F)F)ccc1=O)OCC(=O)c1ccc[nH]1,i,i,?,i,i
C/C(=N\NC(=O)c1c(Br)c(C)nn1C)c1ccc(NC(=O)C(C)Oc2ccc(Cl)cc2C)cc1 (stereo not given),16µM,i,?,i,i
COc1ccc(NC(=O)Cc2ccc(NC(=O)N3CCCCc4ccccc43)cc2)c(OC)c1,nt,nt,nt,i,i
CCN1CCN(c2ccc(S(=O)(=O)N3CCOCC3)cc2NC(=O)/C=C/c2ccc(C)cc2)CC1,i,i,i,i,i
COc1ccc(C(=O)NC(C)c2cccnc2)cc1S(=O)(=O)N(C)Cc1ccccc1 (stereo not given),i,i,?,i,i
CC(=O)N1CCCc2cc(S(=O)(=O)N3CCCC(C(=O)Nc4cccc(Cl)c4C)C3)ccc21 (stereo not given),nt,nt,nt,i,i
CCC(=NCCc1c(C)[nH]c2ccc(OC(F)(F)F)cc12)C1=C(O)CC(c2ccccc2)CC1=O (stereo not given),?,12µM,?,2.9µM,4.1µM
COc1ccc2c(c1)CCc1c(C(=O)N3CCCc4ccccc43)noc1-2,?,i,i,7.3µM,21µM
CN(C)c1ccc(NC(=O)c2ccc(N3CCOCC3)nc2)cc1,i,?,?,i,i
CN(C(=O)c1cccc(NC(=O)Cc2ccc(NC(=O)C3CCCN(C(=O)C4CCCCC4)C3)cc2)c1)C1CC1 (stereo not given),i,i,nt,?,i
C=CCOC(=O)C1=C(C)NC(SCC(=O)Nc2ccc(C)c(Cl)c2)=C(C#N)C1c1ccco1 (stereo not given),11µM,11µM,i,i,i
O=C(CN1CCC(n2nnc3cc(F)ccc32)CC1)N1CCc2ccccc2C1,5.2µM,?,21µM,?,i
N#C/C(=C/C1=C(N2CCOCC2)C(=C/c2ccc(Cl)cc2)/CC1)C(=O)Nc1ccccc1F,i,i,nt,?,i
COc1cccc(/C=N/NC(=O)c2ccc3nc[nH]c3c2)c1O,i,?,i,i,i
CC(C)Nc1ncnc2c1cnn2-c1ccc(Cl)cc1,i,i,?,?,7.31µM
CCn1c(CN2CCCCC2)nc2cc(NC(=O)c3cc(OC)c(OC)c(OC)c3)ccc21,nt,nt,nt,i,i
Cc1cc(C)c2sc(N(Cc3cccnc3)C(=O)CCOc3ccccc3)nc2c1,nt,nt,nt,i,i
CCn1c(C(=O)NCCCN2CCc3ccccc3C2)cc2sccc21,i,?,i,9.2µM,i
CCOC(=O)C1CCN(C(=O)c2sc3nc(C)nc(N4CCC(C)CC4)c3c2C)CC1,i,i,23µM,i,i
CCOC(=O)/C(C#N)=C/c1cc(C)n(-c2ccccc2)c1C,?,i,?,9.2µM,i
Cc1cc(S(=O)(=O)NCCc2csc(-c3cccc(F)c3)n2)ccc1F,nt,nt,nt,i,?
CCC(=O)Nc1ccc(N2CCN(Cc3ccccc3)CC2)cc1,8.2µM,i,i,i,i
COC(=O)c1c(NC(=O)c2ccccc2)sc(C(=O)c2ccccc2)c1C,6.51µM,i,?,?,?
SMILES,MCF10A rereplic,SW480 rerep,ELG1 DNA repair,KB-V1 MDR tox,KB-3-1 cytotox
O=C(Nc1cccnc1)c1cc2c(s1)-c1ccccc1OC2,i,i,?,i,i
COc1ccc(C(=O)CCN2CCN(c3ccccc3F)CC2)cc1,5.8µM,?,?,i,i
NC(=S)Cc1ccccc1Cl,i,18µM,i,i,i
CCCc1nc2sc3ccccc3c(=O)c2c(=O)n1Cc1ccc(OC)cc1,i,i,23.1µM,i,?
Nc1sc(-c2ccccc2)cc1-c1n[nH]c(=S)n1C1CCCCC1,3.26µM,3.26µM,20.6µM,i,?
Cc1ccc(S(=O)(=O)c2nc(Nc3ccccc3N3CCOCC3)sc2Cl)cc1,i,i,i,10.3µM,i
O=C1CCC(C(=O)N2CCN(c3ccccc3)CC2)CN1Cc1ccc(Cl)cc1 (stereo not given),nt,nt,nt,i,i
CCN(CC)C(=O)/C(=C\c1cccc([N+](=O)[O-])c1)NC(=O)c1ccco1,i,i,i,13µM,i
Cc1cccc(C)c1NC(=O)c1c(C)nn(-c2ccccc2)c1Cl,i,i,i,15µM,i
Nc1nc(CN2CCN(Cc3ccccc3)CC2)nc(Nc2ccccc2)n1,i,i,i,21µM,?
COc1ccccc1-c1cnc(C(O)c2cc(C)ccc2C)[nH]1 (stereo not given),nt,nt,nt,i,i
CNC(=O)C[C@H]1C(=O)N(CCc2ccccc2)C[C@@H]1c1ccc(OC)cc1,nt,nt,nt,i,i
CCOc1ccc(S(=O)(=O)N2CCC(C(=O)Nc3ccc(C)c(S(=O)(=O)N4CCOCC4)c3)CC2)cc1,i,i,nt,i,i
Cc1ccc(Oc2c(C)nc(-c3ccccc3)[nH]c2=O)cc1,i,i,?,i,i
CNc1nc2ccccc2n1/N=C/c1cccc(OC)c1OC,i,i,?,8.2µM,i
O=C(/C=C/c1ccc(Cl)cc1)N1CCN(c2ccc([N+](=O)[O-])c(N3CCOCC3)c2)CC1,i,i,18.4µM,2.31µM,?
Cc1scc(C(=O)N2CCN(S(C)(=O)=O)CC2)c1-c1ccccc1,i,i,i,23µM,i
O=C(Nc1ccc(S(=O)(=O)Nc2ncccn2)cc1)c1ccc(Br)cc1,nt,nt,nt,i,i
C[C@H](CO)N1C[C@H](C)[C@@H](CN(C)C(=O)Nc2ccccc2F)OCc2cnnn2CCCC1=O,nt,nt,nt,i,i
Cc1ccc(OCC(=O)Nc2ccccc2Sc2ccccc2)c([N+](=O)[O-])n1,i,i,i,18µM,i
COc1ccc2cc(-c3ccccc3)ncc2c1,i,i,?,i,i
CCN(CC)c1ccc(N=Nc2nn(C)c(C)c2[N+](=O)[O-])cc1,i,i,?,i,i
Cc1nc(SCC(=O)Nc2ccc3c(c2)OCCO3)c2oc3ccccc3c2n1,i,i,i,16µM,i
CCc1ccc(S(=O)(=O)c2nnn3c2nc(NC2CCCC2)c2sccc23)cc1,nt,nt,nt,i,i
CCN1CCN(C(=O)c2cc3c(s2)-c2ccccc2S(=O)(=O)C3)CC1,i,i,i,i,i
COC1CCCN(C(=O)c2ccc3oc(Cc4ccc(Cl)cc4)nc3c2)C1 (stereo not given),i,i,i,2.59µM,i
CCC(C)C(=O)Nc1nc(C)c(-c2csc(Nc3cc(Cl)ccc3OC)n2)s1 (stereo not given),i,i,?,?,i

# Compound activity deposited in PubChem BioAssay by National Center for Advancing Translational Sciences (NCATS).
